± gives the standard deviation of the averaged measurements. About 6,200 targets were measured; listed, in parts, are those with the largest changes and a random draw of the rest.
Compound: Nc1ncnc2c1ncn2[C@@H]1O[C@H](COP(=O)(O)OP(=O)(O)NP(=O)(O)O)[C@@H](O)[C@H]1O [adenylyl imidodiphosphate]
Experiment: NP40-soluble protein abundance relative to vehicle (solubility fold change) (ratio); higher = more soluble protein in presence of AMP-PNP
In short: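 Jurkat crude lysate (Dounce-homogenised) was treated with eight concentrations from 0.1 to 10 mM for 10 min at room temperature, then 3 min at 37 °C. It was solubilised with 0.8% NP40 and benzonase (60 min, 4 °C) and ultracentrifuged, and the supernatant was TMT-labelled for LC-MS/MS. Intensities were vsn-normalised, and the value is the fold change against the NP40-processed vehicle per replicate, from three independent experiments.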

Sequence of UniProt Q6I9Y2 (Q6I9Y2 whole entry): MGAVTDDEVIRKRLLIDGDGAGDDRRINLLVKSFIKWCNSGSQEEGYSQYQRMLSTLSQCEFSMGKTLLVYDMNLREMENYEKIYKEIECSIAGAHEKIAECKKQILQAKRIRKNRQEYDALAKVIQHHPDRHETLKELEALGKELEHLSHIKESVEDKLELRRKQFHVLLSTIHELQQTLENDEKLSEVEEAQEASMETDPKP
Sequence of UniProt Q13769 (Q13769 whole entry): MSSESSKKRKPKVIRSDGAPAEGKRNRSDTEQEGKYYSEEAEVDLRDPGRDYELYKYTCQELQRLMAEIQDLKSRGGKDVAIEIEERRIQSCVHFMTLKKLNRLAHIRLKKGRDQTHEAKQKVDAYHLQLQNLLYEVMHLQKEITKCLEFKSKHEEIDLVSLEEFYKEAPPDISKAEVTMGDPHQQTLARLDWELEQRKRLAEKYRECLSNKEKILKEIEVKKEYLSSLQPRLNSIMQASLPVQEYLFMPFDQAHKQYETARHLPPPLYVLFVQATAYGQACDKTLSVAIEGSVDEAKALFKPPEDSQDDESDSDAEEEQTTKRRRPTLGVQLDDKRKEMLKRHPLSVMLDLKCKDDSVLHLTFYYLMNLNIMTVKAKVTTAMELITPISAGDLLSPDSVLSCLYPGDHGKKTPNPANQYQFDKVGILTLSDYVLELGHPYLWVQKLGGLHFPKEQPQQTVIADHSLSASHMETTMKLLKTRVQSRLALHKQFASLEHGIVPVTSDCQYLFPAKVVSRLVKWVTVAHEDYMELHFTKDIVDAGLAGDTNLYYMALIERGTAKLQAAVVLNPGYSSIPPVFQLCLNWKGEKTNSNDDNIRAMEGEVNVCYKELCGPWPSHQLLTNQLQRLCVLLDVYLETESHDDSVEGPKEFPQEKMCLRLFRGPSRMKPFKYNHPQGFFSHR
Sequence of UniProt Q6UN15 (Q6UN15 whole entry): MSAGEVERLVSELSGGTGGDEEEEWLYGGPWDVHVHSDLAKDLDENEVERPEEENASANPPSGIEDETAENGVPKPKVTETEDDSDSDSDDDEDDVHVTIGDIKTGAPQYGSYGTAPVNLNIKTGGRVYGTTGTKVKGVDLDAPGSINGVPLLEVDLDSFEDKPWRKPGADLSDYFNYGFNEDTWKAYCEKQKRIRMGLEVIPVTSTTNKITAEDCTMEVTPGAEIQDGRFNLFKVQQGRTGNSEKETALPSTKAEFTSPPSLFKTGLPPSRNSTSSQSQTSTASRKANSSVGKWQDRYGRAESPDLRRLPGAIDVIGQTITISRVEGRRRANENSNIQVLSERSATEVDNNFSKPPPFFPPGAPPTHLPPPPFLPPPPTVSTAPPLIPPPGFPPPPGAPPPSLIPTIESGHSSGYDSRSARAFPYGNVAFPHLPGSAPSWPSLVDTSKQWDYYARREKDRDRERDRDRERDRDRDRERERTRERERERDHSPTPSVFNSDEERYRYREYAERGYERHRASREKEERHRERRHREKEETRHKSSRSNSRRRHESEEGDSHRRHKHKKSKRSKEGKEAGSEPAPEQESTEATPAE
Sequence of UniProt Q92614 (Q92614 whole entry, looked up): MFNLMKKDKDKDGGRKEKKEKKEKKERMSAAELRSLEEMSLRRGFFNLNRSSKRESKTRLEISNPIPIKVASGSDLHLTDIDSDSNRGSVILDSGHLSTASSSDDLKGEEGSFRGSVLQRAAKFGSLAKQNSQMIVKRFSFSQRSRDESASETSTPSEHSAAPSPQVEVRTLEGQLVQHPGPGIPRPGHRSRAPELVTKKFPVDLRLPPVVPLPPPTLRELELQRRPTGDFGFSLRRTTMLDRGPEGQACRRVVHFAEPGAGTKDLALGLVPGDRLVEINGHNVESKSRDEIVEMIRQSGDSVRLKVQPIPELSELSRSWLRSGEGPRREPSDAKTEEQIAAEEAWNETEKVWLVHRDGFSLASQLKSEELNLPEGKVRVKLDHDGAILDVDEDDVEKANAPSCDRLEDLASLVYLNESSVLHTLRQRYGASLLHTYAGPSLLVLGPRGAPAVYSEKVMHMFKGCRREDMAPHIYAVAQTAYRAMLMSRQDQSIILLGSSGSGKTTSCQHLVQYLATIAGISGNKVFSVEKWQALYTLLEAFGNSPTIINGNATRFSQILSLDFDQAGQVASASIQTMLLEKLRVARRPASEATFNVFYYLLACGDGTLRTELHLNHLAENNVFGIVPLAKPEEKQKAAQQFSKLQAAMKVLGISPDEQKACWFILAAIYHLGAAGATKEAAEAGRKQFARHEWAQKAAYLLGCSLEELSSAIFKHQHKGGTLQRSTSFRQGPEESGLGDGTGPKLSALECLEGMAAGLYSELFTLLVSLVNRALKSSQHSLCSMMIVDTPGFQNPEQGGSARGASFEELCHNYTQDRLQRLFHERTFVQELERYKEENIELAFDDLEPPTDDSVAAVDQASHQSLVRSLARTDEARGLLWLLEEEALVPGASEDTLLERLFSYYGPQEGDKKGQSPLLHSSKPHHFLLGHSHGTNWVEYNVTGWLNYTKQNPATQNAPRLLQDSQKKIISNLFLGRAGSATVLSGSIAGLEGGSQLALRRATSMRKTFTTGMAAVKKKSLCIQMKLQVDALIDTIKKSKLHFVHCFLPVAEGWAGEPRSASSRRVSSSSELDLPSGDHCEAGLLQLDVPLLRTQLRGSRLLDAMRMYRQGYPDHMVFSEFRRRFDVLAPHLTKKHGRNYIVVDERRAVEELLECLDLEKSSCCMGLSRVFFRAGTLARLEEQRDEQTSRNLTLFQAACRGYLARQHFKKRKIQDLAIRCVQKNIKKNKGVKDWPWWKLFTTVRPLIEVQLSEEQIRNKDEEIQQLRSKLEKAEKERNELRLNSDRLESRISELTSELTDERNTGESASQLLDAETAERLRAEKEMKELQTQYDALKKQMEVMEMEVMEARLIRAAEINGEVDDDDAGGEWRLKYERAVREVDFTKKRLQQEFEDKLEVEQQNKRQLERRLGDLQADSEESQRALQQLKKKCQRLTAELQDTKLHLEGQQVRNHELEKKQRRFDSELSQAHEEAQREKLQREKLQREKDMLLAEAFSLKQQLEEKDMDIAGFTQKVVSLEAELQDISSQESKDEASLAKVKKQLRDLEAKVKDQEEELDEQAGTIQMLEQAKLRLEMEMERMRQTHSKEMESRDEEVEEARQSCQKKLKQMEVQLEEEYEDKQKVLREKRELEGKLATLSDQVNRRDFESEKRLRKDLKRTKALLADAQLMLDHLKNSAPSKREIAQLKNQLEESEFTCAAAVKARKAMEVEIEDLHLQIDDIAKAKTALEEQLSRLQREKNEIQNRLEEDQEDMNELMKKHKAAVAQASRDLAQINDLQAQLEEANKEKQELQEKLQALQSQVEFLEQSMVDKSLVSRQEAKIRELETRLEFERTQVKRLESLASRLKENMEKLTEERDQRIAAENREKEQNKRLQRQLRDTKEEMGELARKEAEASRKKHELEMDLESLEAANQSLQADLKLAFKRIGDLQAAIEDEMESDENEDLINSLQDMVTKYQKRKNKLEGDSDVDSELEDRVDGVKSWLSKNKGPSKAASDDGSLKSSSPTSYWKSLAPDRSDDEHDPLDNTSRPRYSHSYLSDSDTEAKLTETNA
Sequence of UniProt Q86UE4 (Q86UE4 whole entry): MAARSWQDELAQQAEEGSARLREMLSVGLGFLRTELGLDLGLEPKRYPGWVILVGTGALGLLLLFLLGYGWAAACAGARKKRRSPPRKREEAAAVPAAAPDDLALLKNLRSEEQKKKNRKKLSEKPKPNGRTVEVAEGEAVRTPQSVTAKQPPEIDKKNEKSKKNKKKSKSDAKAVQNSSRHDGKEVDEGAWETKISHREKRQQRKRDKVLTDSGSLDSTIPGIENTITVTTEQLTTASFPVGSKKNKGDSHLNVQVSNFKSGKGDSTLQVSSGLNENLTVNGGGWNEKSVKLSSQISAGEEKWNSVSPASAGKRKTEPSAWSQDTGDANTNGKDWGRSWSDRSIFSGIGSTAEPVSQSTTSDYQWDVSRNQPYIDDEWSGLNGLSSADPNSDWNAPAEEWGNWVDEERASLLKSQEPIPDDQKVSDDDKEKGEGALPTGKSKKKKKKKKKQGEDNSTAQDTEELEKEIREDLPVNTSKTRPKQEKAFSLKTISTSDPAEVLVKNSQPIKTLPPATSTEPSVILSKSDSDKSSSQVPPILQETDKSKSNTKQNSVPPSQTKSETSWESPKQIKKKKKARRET
Sequence of UniProt Q13442 (Q13442 whole entry): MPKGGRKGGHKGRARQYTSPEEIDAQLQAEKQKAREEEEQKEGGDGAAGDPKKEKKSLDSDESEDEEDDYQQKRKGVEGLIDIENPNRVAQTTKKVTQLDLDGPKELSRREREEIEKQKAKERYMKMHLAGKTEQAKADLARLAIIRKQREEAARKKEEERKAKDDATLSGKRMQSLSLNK
Sequence of UniProt Q8TB37 (Q8TB37 whole entry): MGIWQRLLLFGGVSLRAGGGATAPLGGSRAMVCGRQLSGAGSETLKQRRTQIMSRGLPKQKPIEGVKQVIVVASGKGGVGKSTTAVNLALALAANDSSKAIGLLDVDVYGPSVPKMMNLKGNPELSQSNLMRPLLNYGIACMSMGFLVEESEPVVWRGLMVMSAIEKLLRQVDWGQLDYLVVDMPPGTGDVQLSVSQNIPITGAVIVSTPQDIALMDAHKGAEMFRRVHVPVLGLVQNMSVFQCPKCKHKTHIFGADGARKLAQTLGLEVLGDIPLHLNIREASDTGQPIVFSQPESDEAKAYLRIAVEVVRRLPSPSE
Sequence of UniProt Q8TB61 (Q8TB61 whole entry): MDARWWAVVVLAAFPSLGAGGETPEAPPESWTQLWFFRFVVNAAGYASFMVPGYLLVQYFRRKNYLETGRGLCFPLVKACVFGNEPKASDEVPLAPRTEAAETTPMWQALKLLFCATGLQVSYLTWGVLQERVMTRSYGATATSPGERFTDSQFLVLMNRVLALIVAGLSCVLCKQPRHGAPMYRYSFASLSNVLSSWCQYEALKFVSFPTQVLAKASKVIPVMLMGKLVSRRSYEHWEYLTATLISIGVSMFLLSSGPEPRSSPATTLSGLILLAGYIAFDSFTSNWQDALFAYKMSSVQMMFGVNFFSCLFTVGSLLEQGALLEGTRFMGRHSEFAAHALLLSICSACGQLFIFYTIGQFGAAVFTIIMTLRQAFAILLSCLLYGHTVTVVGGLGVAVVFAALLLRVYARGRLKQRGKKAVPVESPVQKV

Target	NP40-soluble protein abundance (concentration: 1mM)	NP40-soluble protein abundance (concentration: 2mM)	NP40-soluble protein abundance (concentration: 4mM)	NP40-soluble protein abundance (concentration: 6mM)	NP40-soluble protein abundance (concentration: 8mM)	NP40-soluble protein abundance (concentration: 10mM)
PYCR2 (UniProt Q96C36)	0.98 ± 0.028	1.01 ± 0.051	0.997 ± 0.013	1.01 ± 0.011	0.9755 ± 0.0097	1 ± 0.032
UniProt Q14197|J3KS15	1 ± 0.1	0.952 ± 0.083	0.974 ± 0.087	0.95 ± 0.13	0.978 ± 0.14	0.953 ± 0.19
PDCL (UniProt Q13371)	0.966 ± 0.026	0.973 ± 0.039	0.969 ± 0.056	0.932 ± 0.062	0.938 ± 0.083	0.928 ± 0.082
UniProt Q15084|Q15084-2|Q15084-3|Q15084-4|Q15084-5	0.949 ± 0.019	0.989 ± 0.021	0.9386 ± 0.0066	0.951 ± 0.032	0.92 ± 0.022	0.94 ± 0.047
DNAJB14 (UniProt Q8TBM8)	0.975 ± 0.025	0.987 ± 0.066	0.971 ± 0.028	0.953 ± 0.039	0.952 ± 0.035	0.947 ± 0.035
UniProt Q92614|Q92614-2|Q92614-4	1.02 ± 0.025	1.05 ± 0.026	1.01 ± 0.014	0.984 ± 0.045	0.955 ± 0.026	0.971 ± 0.042
THOC7 (UniProt Q6I9Y2)	1.29 ± 0.045	1.47 ± 0.2	1.57 ± 0.24	1.73 ± 0.39	1.85 ± 0.47	1.93 ± 0.64
TMED4 (UniProt Q7Z7H5)	1.017 ± 0.0076	0.973 ± 0.026	0.99 ± 0.032	1.02 ± 0.036	1.02 ± 0.025	1 ± 0.038
UniProt Q8TEX9|Q8TEX9-2	1.01 ± 0.026	0.974 ± 0.059	0.99 ± 0.017	0.9956 ± 0.0059	1.007 ± 0.0054	0.981 ± 0.025
EHBP1L1 (UniProt Q8N3D4)	1.06 ± 0.028	1.11 ± 0.099	1.07 ± 0.11	1.02 ± 0.034	1.01 ± 0.059	1.01 ± 0.08
UniProt Q8NHM5|Q8NHM5-2|Q8NHM5-3|Q8NHM5-4	1.02 ± 0.024	1.034 ± 0.0075	1.04 ± 0.054	1.04 ± 0.04	1.01 ± 0.021	1.04 ± 0.034
KBTBD8 (UniProt Q8NFY9)	0.953 ± 0.046	0.944 ± 0.043	0.955 ± 0.035	0.976 ± 0.018	0.973 ± 0.02	0.965 ± 0.025
UniProt Q5JTJ3|Q5JTJ3-2|Q5JTJ3-3|X6R5Z6	1.02 ± 0.015	1.04 ± 0.081	0.991 ± 0.038	0.97 ± 0.043	0.943 ± 0.016	0.966 ± 0.046
TTC37 (UniProt Q6PGP7)	0.822 ± 0.084	0.793 ± 0.14	0.791 ± 0.11	0.768 ± 0.077	0.761 ± 0.078	0.76 ± 0.079
PRPF4B (UniProt Q13523)	1.02 ± 0.02	1.01 ± 0.048	1.1 ± 0.037	1.2 ± 0.032	1.26 ± 0.042	1.34 ± 0.067
UniProt Q8TB61|Q8TB61-2|Q8TB61-3	0.968 ± 0.041	0.969 ± 0.045	0.965 ± 0.045	0.953 ± 0.034	0.951 ± 0.042	0.989 ± 0.019
THOC5 (UniProt Q13769)	1.36 ± 0.17	1.42 ± 0.23	1.65 ± 0.35	1.84 ± 0.54	2.03 ± 0.65	2.16 ± 0.88
CMIP (UniProt Q8IY22)	0.986 ± 0.047	0.964 ± 0.031	0.942 ± 0.029	0.958 ± 0.046	0.935 ± 0.022	0.923 ± 0.043
TBRG4 (UniProt Q969Z0)	0.984 ± 0.03	0.953 ± 0.033	0.955 ± 0.012	0.959 ± 0.028	0.941 ± 0.022	0.935 ± 0.054
UniProt Q15056-2|Q15056	0.999 ± 0.037	1.03 ± 0.035	0.945 ± 0.14	0.94 ± 0.081	0.929 ± 0.087	0.884 ± 0.21
UniProt Q6UN15|Q6UN15-3	1.03 ± 0.024	1.11 ± 0.062	1.059 ± 0.0078	1.07 ± 0.053	1.08 ± 0.034	1.15 ± 0.064
NUBPL (UniProt Q8TB37)	1 ± 0.045	1.01 ± 0.057	1.02 ± 0.05	1.06 ± 0.092	1.03 ± 0.092	1.05 ± 0.076
UniProt Q6PI47	0.873 ± 0.06	0.905 ± 0.046	0.947 ± 0.051	1 ± 0.023	1.08 ± 0.047	1.1 ± 0.064
UniProt Q5F1R6|Q5F1R6-3	1.044 ± 0.0025	1.12 ± 0.041	1.123 ± 0.0067	1.11 ± 0.066	1.09 ± 0.019	1.11 ± 0.035
PDAP1 (UniProt Q13442)	1.07 ± 0.072	1.17 ± 0.026	1.13 ± 0.048	1.26 ± 0.093	1.24 ± 0.085	1.35 ± 0.12
UniProt Q8N122|Q8N122-3	1.01 ± 0.031	0.955 ± 0.021	0.985 ± 0.011	0.972 ± 0.013	0.967 ± 0.018	0.994 ± 0.034
UniProt Q86U86|Q86U86-8	1.051 ± 0.009	1.1 ± 0.014	1.15 ± 0.017	1.226 ± 0.008	1.29 ± 0.035	1.37 ± 0.09
UniProt Q86UK7|Q86UK7-3|Q86UK7-2	1.03 ± 0.043	1.03 ± 0.022	1.07 ± 0.031	1.08 ± 0.038	1.1 ± 0.048	1.11 ± 0.07
MTDH (UniProt Q86UE4)	1.13 ± 0.046	1.3 ± 0.16	1.32 ± 0.073	1.46 ± 0.2	1.47 ± 0.17	1.58 ± 0.17
UniProt Q8N3X1|Q8N3X1-2	1.04 ± 0.042	1.12 ± 0.093	1.21 ± 0.11	1.45 ± 0.15	1.49 ± 0.17	1.58 ± 0.24

— the supplement of paper PMC6411743
